Results reported in PubChem BioAssay (NCI).
The panel holds about 79,000 compounds, 15% with a hit somewhere; the sample as a whole holds those more often. A number with no mark means an inactive call. Active and inactive are the calls of the source. Rule as the data show it: active = growth inhibition above about 70%; inactive = the rest. Where a SMILES comes first, the peptide text is derived from it. The star is where a group is joined. Cbz = O=C(OCc1ccccc1)*; Boc = CC(C)(C)OC(=O)*; OSu = O=C1CCC(=O)N1O*; Bn = c1ccc(C*)cc1

Assays:
[1] = NCI Yeast Anticancer Drug Screen. Data for the rad50 strain (AID 155);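 also: 0% = growth of vehicle-only cultures of the same strain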; conditions: S. cerevisiae rad50 strain growth inhibition, stronger effect = higher value
How it was run: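 Compounds were tested on a yeast strain with an engineered DNA damage repair alteration; the reported value is growth inhibition normalised to vehicle treatment.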

[2] = NCI Yeast Anticancer Drug Screen. Data for the mec2-1 strain (AID 157); conditions: S. cerevisiae mec2-1 strain, stronger effect = higher value
How it was run: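 Mutant yeast (mec2-1) grown with compound; growth inhibition relative to vehicle control reported.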

[3] = NCI Yeast Anticancer Drug Screen. Data for the sgs1 mgt1 strain (AID 161);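 also: 0% = growth of cultures given vehicle only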; conditions: S. cerevisiae sgs1 mgt1 strain, stronger effect = higher value
How it was run: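 Percent growth inhibition was derived by comparing compound-exposed mutant yeast with vehicle-exposed cultures. The strain carries alterations in DNA damage repair.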

[4] = NCI Yeast Anticancer Drug Screen. Data for the cln2 rad14 strain (AID 165);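 also: 0% = growth equal to vehicle treated cultures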; conditions: S. cerevisiae cln2 rad14 strain, stronger effect = higher value
How it was run: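 Readout is yeast growth inhibition versus vehicle-treated controls, using a strain with cln2 and rad14 alterations exposed to compound.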

[5] = NCI Yeast Anticancer Drug Screen. Data for the bub3 strain (AID 167); conditions: S. cerevisiae bub3 mutant strain, stronger effect = higher value
How it was run: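 Growth of a checkpoint-deficient yeast mutant is measured after compound exposure. Values represent inhibition relative to vehicle.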

[6] = NCI Yeast Anticancer Drug Screen. Data for the mlh1 rad18 strain (AID 175); conditions: S. cerevisiae mlh1 rad18 strain growth inhibition, stronger effect = higher value
How it was run: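 Genetically defined yeast (DNA repair-deficient) exposed to compounds; growth inhibition determined relative to vehicle.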

[7] = at 5.0 µM (retest, dose inferred, filed as 0.5)
[8] = at 50.0 µM (retest, dose inferred, filed as 5.0)

| SMILES | growth inhibition [1, 7] | growth inhibition [1, 8] | growth inhibition ([1]; at 50.0 µM) | growth inhibition [2, 7] | growth inhibition [2, 8] | growth inhibition ([2]; at 50.0 µM) | growth inhibition [3, 7] | growth inhibition [3, 8] | growth inhibition ([3]; at 50.0 µM) | growth inhibition [4, 7] | growth inhibition [4, 8] | growth inhibition ([4]; at 50.0 µM) | growth inhibition [5, 7] | growth inhibition [5, 8] | growth inhibition ([5]; at 50.0 µM) | growth inhibition [6, 7] | growth inhibition [6, 8] | growth inhibition ([6]; at 50.0 µM) |
| --- | --- | --- | --- | --- | --- | --- | --- | --- | --- | --- | --- | --- | --- | --- | --- | --- | --- | --- |
| Cc1ccc(N=Nc2ncccc2O)cc1C | -157% | 95% (active) | 98.8% (active) | -49% | 95% (active) | 98.2% (active) | -67% | 95% (active) | 98.4% (active) | -64% | 93% (active) | 87.4% (active) | -85% | 96% (active) | 97.7% (active) | -121% | 95% (active) | 98.2% (active) |
| O=C(/C=N/O)c1c(-c2ccccc2)[nH]c(-c2ccccc2)c1-c1ccccc1 | 4% | 75% (active) | 94.2% (active) | 5% | 77% (active) | 77.8% (active) | 7% | 90% (active) | 96.3% (active) | 1% | 33% | 91% (active) | 11% | 13% | 85.7% (active) | 31% | 93% (active) | 96% (active) |
| O=C(Nc1ccccc1Cl)c1ccc(Cl)c(Cl)c1 | 4% | 0% | -0.85% | 4% | 2% | 1% | 1% | 1% | 10.2% | 2% | -2% | 29.6% | 1% | -3% | 2.2% | -1% | 1% | -18.2% |
| CC(C)/C=C1\CCC(CN2CCOCC2)C1=O (stereo not given) | 24% | 36% | 72.1% (active) | 18% | 26% | 28.4% | 22% | 44% | 48.7% | 23% | 20% | 30.9% | 17% | 62% | 30.6% | -5% | 71% (active) | 67.2% |
| O=S(=O)(CCCCl)SCCCCl | 11% | 99% (active) | 99.4% (active) | 15% | 99% (active) | 99.5% (active) | 18% | 100% (active) | 99.5% (active) | 23% | 99% (active) | 99.7% (active) | 22% | 100% (active) | 99.7% (active) | 19% | 99% (active) | 99.5% (active) |
| CCNc1ccccc1C | 3% | 91% (active) | 98.7% (active) | -1% | 88% (active) | 98.2% (active) | -2% | 86% (active) | 97% (active) | 2% | 97% (active) | 96.4% (active) | 7% | 82% (active) | 97.7% (active) | 3% | 97% (active) | 98.3% (active) |
| OC(c1cc(-c2ccccc2)nc2c(Cl)cc(Cl)cc12)C1CCCCN1 (stereo not given) | 14% | 97% (active) | 99.5% (active) | 18% | 92% (active) | 99.6% (active) | 18% | 98% (active) | 99.1% (active) | 3% | 98% (active) | 98.3% (active) | 2% | 99% (active) | 97.5% (active) | 11% | 96% (active) | 98.8% (active) |
| O=C1C(=Cc2ccccc2O)N=C(c2ccccc2)N1n1c(-c2ccccc2)nc2ccccc2c1=O | 5% | 31% | 58% | -3% | 22% | 49.2% | 0% | 24% | 75.7% (active) | 8% | 33% | 50.3% | -13% | 45% | 80.2% (active) | 11% | 39% | 73.3% (active) |
| CC(C)(C)OC(=O)NC(Cc1ccc(OCc2ccccc2)cc1)C(=O)NC(CCCCNC(=O)OCc1ccccc1)C(=O)ON1C(=O)CCC1=O (stereo not given) (Boc-Tyr(Bn)-Lys(Cbz)-OSu; configuration not given here) | 47% | 73% (active) | 64.2% | 31% | 66% | 48.5% | 40% | 64% | 38.9% | 31% | 50% | 55.5% | 37% | 70% (active) | 62.5% | 51% | 83% (active) | 57% |
| COc1ccc2[nH]cc(C(=O)O)c2c1 | -4% | 55% | 38% | -5% | 65% | 2.6% | 7% | 31% | 66.3% | 0% | 36% | 40% | 1% | 46% | 79.8% (active) | -30% | 84% (active) | 25% |
| O=C(CCN1CCOCC1)c1ccc(Oc2ccc(F)cc2)cc1 | 65% | 87% (active) | 67.2% | 64% | 95% (active) | 77% (active) | 80% (active) | 95% (active) | 85.2% (active) | 64% | 66% | 78.1% (active) | 88% (active) | 98% (active) | 85.4% (active) | 74% (active) | 90% (active) | 88% (active) |
| CC(CO)(CO)N=Cc1cc(I)cc(I)c1O | 91% (active) | 100% (active) | 99.6% (active) | 97% (active) | 100% (active) | 99.6% (active) | 86% (active) | 99% (active) | 99.7% (active) | 87% (active) | 99% (active) | 99.4% (active) | 86% (active) | 100% (active) | 99.5% (active) | 98% (active) | 100% (active) | 99.6% (active) |
| CCOC(=O)CSC(=S)Nc1ccc(Cl)cc1 | 0% | 88% (active) | 88.9% (active) | -2% | 91% (active) | 21.1% | 5% | 95% (active) | 87.5% (active) | -5% | 36% | -26.8% | -9% | 61% | 50.5% | 6% | 98% (active) | 93.7% (active) |
| CNC(C)C(=O)c1ccc2ccc3ccccc3c2c1 (stereo not given) | -3% | 24% | 54.5% | -5% | 12% | 46.6% | -2% | 34% | 58.9% | 0% | 16% | 17.6% | -3% | 24% | 67.8% | -6% | 28% | 71.5% (active) |
| COC(=O)N(C[C@@H]1C=CCCC1)c1ccccc1I | 29% | 66% | 88.3% (active) | 29% | 61% | 91.2% (active) | 26% | 63% | 89.6% (active) | 29% | 34% | 87.5% (active) | 47% | 74% (active) | 91% (active) | 41% | 70% (active) | 89.9% (active) |
| CCOc1ccc(C=Nc2ccc(/C=C(\C)C(=O)OCCC(C)C)cc2)cc1 | 50% | 98% (active) | 97.6% (active) | 72% (active) | 99% (active) | 98.2% (active) | 85% (active) | 99% (active) | 97.5% (active) | 94% (active) | 98% (active) | 97.2% (active) | 86% (active) | 97% (active) | 82.2% (active) | 92% (active) | 99% (active) | 98% (active) |
| COc1cc(C)c2sc3ccccc3c(=O)c2c1NCCCN(C)C | 1% | 51% | 72.3% (active) | -4% | -6% | 37% | -2% | 58% | 70.3% (active) | -4% | 51% | 14.6% | 0% | 53% | 27.1% | -3% | 54% | 95.3% (active) |
| Oc1ccccc1/C=N\N=C\c1ccccc1O | 5% | -22% | 8.75% | -10% | -3% | 3.5% | 4% | 4% | -10.8% | 7% | -3% | 37.2% | -70% | 6% | 0.8% | 2% | 0% | 13.2% |
| Nc1nc(-c2ccc3c(c2)Sc2ccccc2O3)cs1 | 18% | 99% (active) | 67.6% | 39% | 100% (active) | 65.3% | 57% | 99% (active) | 91.3% (active) | 7% | 99% (active) | 78.1% (active) | 11% | 99% (active) | 86.7% (active) | 57% | 99% (active) | 93.7% (active) |
| CCCCCCCCCCCCCC/[N+]([O-])=C/c1ccc([N+](=O)[O-])o1 | 7% | 18% | 50.1% | 2% | 10% | 45.3% | 8% | 70% (active) | 50.1% | 8% | 13% | 29.8% | 0% | 14% | 78% (active) | 8% | 79% (active) | 54.2% |
